Results from PubChem BioAssay AID1159580 (chemical genetic matrix, 2015).
The whole screen tested about 5,500 compounds, of which about 2,000 (36%) were called active. Another 18% or so got no clear call; they are omitted. No stated cut-off is given here; in the data, active means normalized growth mostly below about 0.91 (no sharp cut-off); inconclusive means no clear call, values can overlap the other calls; inactive means mostly above about 0.92. Some of the results follow.

Test: chemical genetic growth profiling, strain panel (AID 1159580);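 further: tested at 20 µM; growth read once vehicle control cultures reached saturation at 30 °C; 1 = growth at the plate median or of vehicle wells; lower values mean less growth of the strain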
Settings: S. cerevisiae deletion strains, growth OD
[1] = locus YAR019C, strain CDC15, active compounds read low
[2] = locus YBL105C, strain PKC1, active compounds read low
[3] = locus YBR135W, strain CKS1, active compounds read low
[4] = locus YBR136W, strain MEC1, active compounds read low
[5] = locus YBR160W, strain CDC28, active compounds read low
[6] = locus YDL017W, strain CDC7, active compounds read low
[7] = locus YDL028C, strain MPS1, active compounds read low
[8] = locus YDL101C, strain DUN1, active compounds read low
[9] = locus YDL108W, strain KIN28, active compounds read low
[10] = locus YDL132W, strain cdc53, active compounds read low
[11] = locus YDL214C, strain PRR2, active compounds read low
[12] = locus YDR052C, strain DBF4, active compounds read low
[13] = locus YDR054C, strain cdc34, active compounds read low
[14] = locus YDR226W, strain ADK1, active compounds read low
[15] = locus YDR477W, strain SNF1, active compounds read low
[16] = locus YER123W, strain YCK3, active compounds read low
[17] = locus YER133W, strain GLC7, active compounds read low
[18] = locus YFL009W, strain cdc4, active compounds read low
[19] = locus YFL029C, strain CAK1, active compounds read low
[20] = locus YFR003C, strain YPI1, active compounds read low
[21] = locus YFR019W, strain FAB1, active compounds read low
[22] = locus YFR028C, strain CDC14, active compounds read low
[23] = locus YGR040W, strain KSS1, active compounds read low
[24] = locus YGR052W, strain FMP48, active compounds read low
[25] = locus YGR092W, strain DBF2, active compounds read low
[26] = locus YHR030C, strain SLT2, active compounds read low
[27] = locus YHR079C, strain IRE1, active compounds read low
[28] = locus YHR082C, strain KSP1, active compounds read low
[29] = locus YHR205W, strain SCH9, active compounds read low
[30] = locus YIL147C, strain SLN1, active compounds read low
[31] = locus YJL095W, strain BCK1, active compounds read low
[32] = locus YJL128C, strain PBS2, active compounds read low
[33] = locus YJL157C, strain FAR1, active compounds read low
[34] = locus YJR016C, strain ILV3, active compounds read low
[35] = locus YJR066W, strain TOR1 (second series), active compounds read low
[36] = locus YJR066W, strain TOR1, active compounds read low
[37] = locus YKL048C, strain ELM1, active compounds read low
[38] = locus YKL067W, strain YNK1, active compounds read low
[39] = locus YKL101W, strain HSL1, active compounds read low
[40] = locus YKL193C, strain SDS22, active compounds read low
[41] = locus YKL203C, strain TOR2, active compounds read low
[42] = locus YLR113W, strain HOG1, active compounds read low
[43] = locus YLR133W, strain CKI1, active compounds read low
[44] = locus YLR403W, strain SFP1, active compounds read low
[45] = locus YML070W, strain DAK1, active compounds read low
[46] = locus YMR001C, strain CDC5, active compounds read low
[47] = locus YMR205C, strain PFK2 (second series), active compounds read low
[48] = locus YMR277W, strain FCP1, active compounds read low
[49] = locus YNL006W, strain LST8, active compounds read low
[50] = locus YNL020C, strain ARK1, active compounds read low
[51] = locus YNL161W, strain CBK1, active compounds read low
[52] = locus YNL183C, strain NPR1, active compounds read low
[53] = locus YNL207W, strain RIO2, active compounds read low
[54] = locus YNL222W, strain SSU72, active compounds read low
[55] = locus YNL307C, strain MCK1 (second series), active compounds read low
[56] = locus YOL078W, strain AVO1, active compounds read low
[57] = locus YOL136C, strain PFK27, active compounds read low
[58] = locus YOR061W, strain CKA2, active compounds read low
[59] = locus YOR119C, strain RIO1, active compounds read low
[60] = locus YOR231W, strain MKK1, active compounds read low
[61] = locus YOR329C, strain SCD5, active compounds read low
[62] = locus YPL031C, strain PHO85, active compounds read low
[63] = locus YPL153C, strain RAD53, active compounds read low
[64] = locus YPL204W, strain HRR25, active compounds read low
[65] = locus YPL209C, strain IPL1, active compounds read low
[66] = locus YPL256C, strain CLN2, active compounds read low
[67] = locus YPR025C, strain CCL1, active compounds read low
[68] = locus YPR106W, strain ISR1, active compounds read low
[69] = locus YPR111W, strain DBF20, active compounds read low
[70] = strain NNK1, active compounds read low
[71] = strain TSCII, active compounds read low

Measured: normalized growth

CCCCNC(=S)N/N=C\c1cc(Cl)cc(Cl)c1O
active: [11] 0.65 | [15] 0.513 | [16] 0.519 | [17] 0.601 | [23] 0.531 | [24] 0.195 | [25] 0.35 | [26] 0.275 | [28] 0.242 | [29] 0.236 | [31] 0.352 | [33] 0.63 | [35] 0.58 | [36] 0.289 | [37] 0.637 | [38] 0.676 | [39] 0.385 | [41] 0.249 | [42] 0.444 | [43] 0.49 | [44] 0.302 | [45] 0.603 | [47] 0.603 | [50] 0.44 | [52] 0.318 | [55] 0.362 | [58] 0.538 | [59] 0.343 | [62] 0.477 | [63] 0.495 | [64] 0.488 | [66] 0.457 | [70] 0.787
inactive: [1] 0.929 | [2] 0.928 | [3] 0.922 | [4] 0.924 | [5] 0.941 | [6] 0.926 | [7] 0.926 | [8] 0.97 | [9] 0.922 | [10] 0.917 | [12] 0.941 | [13] 0.914 | [14] 0.924 | [18] 0.913 | [19] 0.936 | [20] 0.918 | [21] 0.785 | [22] 0.924 | [27] 0.601 | [30] 0.923 | [32] 0.897 | [34] 0.922 | [40] 0.916 | [46] 0.913 | [48] 0.905 | [49] 0.934 | [51] 0.932 | [53] 0.922 | [54] 0.933 | [56] 0.912 | [57] 0.713 | [60] 0.591 | [61] 0.924 | [65] 0.928 | [67] 0.931 | [68] 0.908 | [69] 0.933 | [71] 0.918

CC(C)(C)C(=O)NC(=S)N/N=C\c1cc(Cl)cc(Cl)c1O
inactive: [1] 0.924 | [2] 0.937 | [3] 0.907 | [4] 0.936 | [5] 0.94 | [6] 0.94 | [7] 0.927 | [8] 0.949 | [9] 0.936 | [10] 0.961 | [12] 0.945 | [13] 0.918 | [14] 0.958 | [18] 0.924 | [19] 0.923 | [20] 0.947 | [22] 0.938 | [30] 0.933 | [32] 0.974 | [34] 0.922 | [40] 0.921 | [46] 0.919 | [48] 0.926 | [49] 0.924 | [51] 0.932 | [53] 0.953 | [54] 0.926 | [56] 0.916 | [61] 0.949 | [65] 0.93 | [67] 0.928 | [68] 0.969 | [69] 0.954 | [70] 0.958
active: [11] 0.333 | [15] 0.566 | [16] 0.167 | [17] 0.48 | [21] 0.365 | [23] 0.546 | [24] 0.346 | [25] 0.165 | [26] 0.278 | [27] 0.144 | [28] 0.277 | [29] 0.248 | [31] 0.2 | [33] 0.215 | [35] 0.149 | [36] 0.182 | [37] 0.439 | [38] 0.286 | [39] 0.237 | [41] 0.332 | [42] 0.245 | [43] 0.224 | [44] 0.35 | [45] 0.285 | [47] 0.221 | [50] 0.19 | [52] 0.269 | [55] 0.18 | [57] 0.242 | [58] 0.245 | [59] 0.547 | [60] 0.173 | [62] 0.498 | [63] 0.27 | [64] 0.249 | [66] 0.285 | [71] 0.768
